Measured values from the supplement of paper PMC3342239.
Counter-ions that a name gives are not always drawn.

test system: Saccharomyces cerevisiae; assay: fraction of cells in G1 phase (DNA content, flow cytometry); higher = more cells with unreplicated DNA (G1 delay); conditions: temperature: 30 C; YPD; BY4741 PDR5+ SNQ2+; drug added to: actively dividing cells; 4.33 h
Method: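 S. cerevisiae cultures in YPD at 30°C were treated with each drug of the Enzo FDA-approved library at 20 µg/ml (final µM given per drug). Cells were fixed after 6–7 h (S1) or 6 h (S2), or after 4.33 h for BY4741 (S3), then stained with SYTOX Green. %G1 is the Dean-Jett-Fox G1 peak area divided by the G1+G2/M peak areas, written as a fraction and averaged over at least two independent experiments. DMSO reference: mean ~0.49; >0.60 is called High G1 and <0.3876 Low G1. Scale: lower means mitotic delay.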

Going from `CC1C=CC=CCCC=CC=CC=CC=CC(OC2OC(C)C(O)C(N)C2O)CC2OC(O)(CC(O)C(O)CCC(O)CC(O)CC(O)CC(=O)OC(C)C(C)C1O)CC(O)C2C(=O)O` (stereo not given) [Nystatin] (21.5955 µM) to `C[C@@H]1CC[C@H]2[C@@H](C)C(=O)O[C@@H]3O[C@@]4(C)CC[C@@H]1[C@]32OO4` [Artemisinin] (70.8367 µM), the “fraction of cells in G1 phase” value falls from 0.549 to 0.5.

Compared with `C#C[C@]1(O)CC[C@H]2[C@@H]3CCC4=CC(=O)CCC4=C3C=C[C@@]21CC` [Gestrinone] (64.8457 µM), `C[C@]12CC[C@H](O)CC1=CC[C@@H]1[C@@H]2CC[C@]2(C)C(=O)CC[C@@H]12` [Dehydroepiandrosterone] (69.34 µM) is higher in “fraction of cells in G1 phase” value: 0.423 for the first, 0.501 for the second.

`CCCCC(C#N)(Cn1cncn1)c1ccc(Cl)cc1` (stereo not given) [Myclobutanil] (69.2563 µM) was tested, and the “fraction of cells in G1 phase” value was 0.536.

same assay, conditions: temperature: 30 C; YPD; JTY2953 pdr5 snq2 (sensitized); drug added to: actively dividing cells; 6 h

First: C[C@]12Cc3c[nH]nc3C[C@@H]1CC[C@@H]1[C@@H]2CC[C@@]2(C)[C@H]1CC[C@]2(C)O [Stanozolol] (60.8824 µM)
Second: C[C@]12CC[C@H](O)CC1=CC[C@@H]1[C@@H]2CC[C@]2(C)C(=O)CC[C@@H]12 [Dehydroepiandrosterone] (69.34 µM)
The “fraction of cells in G1 phase” value of the first is lower: 0.497 for the first, 0.719 for the second.

Going from `CC1C=CC=CCCC=CC=CC=CC=CC(OC2OC(C)C(O)C(N)C2O)CC2OC(O)(CC(O)C(O)CCC(O)CC(O)CC(O)CC(=O)OC(C)C(C)C1O)CC(O)C2C(=O)O` (stereo not given) [Nystatin] (21.5955 µM) to `C[C@@H]1CC[C@H]2[C@@H](C)C(=O)O[C@@H]3O[C@@]4(C)CC[C@@H]1[C@]32OO4` [Artemisinin] (70.8367 µM), the “fraction of cells in G1 phase” value falls from 0.699 to 0.691.

Compared with `O=c1[nH]c2ccccc2n1C1CCN(CCCC(c2ccc(F)cc2)c2ccc(F)cc2)CC1` [Pimozide] (43.3313 µM), `CCCCC(C#N)(Cn1cncn1)c1ccc(Cl)cc1` (stereo not given) [Myclobutanil] (69.2563 µM) is higher in “fraction of cells in G1 phase” value: 0.344 for the first, 0.766 for the second.

For `C#C[C@]1(O)CC[C@H]2[C@@H]3CCC4=CC(=O)CCC4=C3C=C[C@@]21CC` [Gestrinone] (64.8457 µM), the “fraction of cells in G1 phase” value was 0.736.

same assay, conditions: temperature: 30 C; YPD; JTY2953 pdr5 snq2 (sensitized); drug added to: cultures diluted from stationary phase; 6-7 h

Compared with `O=C(O)CCCc1ccc(N(CCCl)CCCl)cc1` [Chlorambucil] (65.7421 µM), `O=P1(N(CCCl)CCCl)NCCCO1` (stereo not given) [Cyclophosphamide monohydrate] (76.6021 µM) is higher in “fraction of cells in G1 phase” value: 0.456 for the first, 0.501 for the second.

Compared with `C#C[C@]1(O)CC[C@H]2[C@@H]3CCC4=CC(=O)CC[C@]4(C)[C@H]3CC[C@@]21C` [Ethisterone] (64.009 µM), `C[C@]12CCC(=O)C(O)=C1CC[C@@H]1[C@@H]2CC[C@]2(C)C(=O)CC[C@@H]12` [Formestane] (66.1338 µM) is higher in “fraction of cells in G1 phase” value: 0.462 for the first, 0.566 for the second.

Going from `C[C@]12Cc3c[nH]nc3C[C@@H]1CC[C@@H]1[C@@H]2CC[C@@]2(C)[C@H]1CC[C@]2(C)O` [Stanozolol] (60.8824 µM) to `C[C@]12CC[C@H](O)CC1=CC[C@@H]1[C@@H]2CC[C@]2(C)C(=O)CC[C@@H]12` [Dehydroepiandrosterone] (69.34 µM), the “fraction of cells in G1 phase” value falls from 0.801 to 0.633.

First: CCCC(=O)OCC[N+](C)(C)C [Butyrylcholine Cl] (114.768 µM)
Second: C[N+](C)(C)CCCCCCCCCC[N+](C)(C)C [Decamethonium 2Br] (77.371 µM)
The “fraction of cells in G1 phase” value of the first is higher: 0.504 for the first, 0.472 for the second.

Compared with `CC1C=CC=CCCC=CC=CC=CC=CC(OC2OC(C)C(O)C(N)C2O)CC2OC(O)(CC(O)C(O)CCC(O)CC(O)CC(O)CC(=O)OC(C)C(C)C1O)CC(O)C2C(=O)O` (stereo not given) [Nystatin] (21.5955 µM), `CC[C@H](C)[C@H]1O[C@]2(C=C[C@@H]1C)C[C@@H]1C[C@@H](C/C=C(\C)[C@@H](O[C@H]3C[C@H](OC)[C@@H](O[C@H]4C[C@H](OC)[C@@H](O)[C@H](C)O4)[C@H](C)O3)[C@@H](C)/C=C/C=C3\CO[C@@H]4[C@H](O)C(C)=C[C@@H](C(=O)O1)[C@]34O)O2.CO[C@H]1C[C@H](O[C@H]2[C@H](C)O[C@@H](O[C@@H]3/C(C)=C/C[C@@H]4C[C@@H](C[C@]5(C=C[C@H](C)[C@@H](C(C)C)O5)O4)OC(=O)[C@@H]4C=C(C)[C@@H](O)[C@H]5OC/C(=C\C=C\[C@@H]3C)[C@]54O)C[C@@H]2OC)O[C@@H](C)[C@@H]1O` [Abamectin] (22.9069 µM) is lower in “fraction of cells in G1 phase” value: 0.665 for the first, 0.516 for the second.

Going from `CC[C@@H](C(N)=O)N1CCCC1=O` [Levetiracetam] (117.5 µM) to `COc1ccc(C(=O)N2CCCC2=O)cc1` [Aniracetam] (91.2233 µM), the “fraction of cells in G1 phase” value falls from 0.529 to 0.483.

Going from `N[C@@H]1C[C@H]1c1ccccc1.N[C@H]1C[C@@H]1c1ccccc1` [Tranylcypromine] (150.156 µM) to `CN1[C@@H]2CC[C@H]1C[C@@H](OC(=O)C(CO)c1ccccc1)C2` (stereo not given in full) [Atropine sulfate] (69.1138 µM), the “fraction of cells in G1 phase” value falls from 0.531 to 0.474.

Going from `CN(C)[C@@H]1C(=O)C(C(N)=O)=C(O)[C@@]2(O)C(=O)C3=C(O)c4c(O)cccc4[C@@](C)(O)[C@H]3C[C@@H]12` [Tetracycline] (44.9999 µM) to `CN1C[C@@H](NS(=O)(=O)N(C)C)C[C@@H]2c3cccc4c3c(cn4C)C[C@H]21` [Mesulergine HCl] (55.1728 µM), the “fraction of cells in G1 phase” value rises from 0.471 to 0.547.

Going from `COc1ccc2c(c1)[C@]13CCCC[C@@H]1[C@H](C2)N(C)CC3` [Dextromethorphan HBr] (73.6903 µM) to `C=CCN1CC[C@]23c4c5ccc(O)c4O[C@H]2C(=O)CC[C@@]3(O)[C@H]1C5` [Naloxone HCl] (61.0904 µM), the “fraction of cells in G1 phase” value falls from 0.503 to 0.488.

Going from `O=c1[nH]c2ccccc2n1C1CCN(CCCC(c2ccc(F)cc2)c2ccc(F)cc2)CC1` [Pimozide] (43.3313 µM) to `COc1ccc(CCN2CCC(Nc3nc4ccccc4n3Cc3ccc(F)cc3)CC2)cc1` [Astemizole] (43.6125 µM), the “fraction of cells in G1 phase” value falls from 0.85 to 0.501.

First: C#C[C@]1(O)CC[C@H]2[C@@H]3CCC4=CC(=O)CCC4=C3C=C[C@@]21CC [Gestrinone] (64.8457 µM)
Second: C[C@@H]1CC[C@H]2[C@@H](C)C(=O)O[C@@H]3O[C@@]4(C)CC[C@@H]1[C@]32OO4 [Artemisinin] (70.8367 µM)
The “fraction of cells in G1 phase” value of the first is lower: 0.609 for the first, 0.613 for the second.

Compared with `COc1ccc(C(=O)c2c(C)n(CCN3CCOCC3)c3ccccc23)cc1` [Pravadoline] (52.8436 µM), `CCCC[N+]1(C)[C@@H]2C[C@@H](OC(=O)[C@H](CO)c3ccccc3)C[C@H]1[C@@H]1O[C@@H]12` (stereo not given in full) [Scopolamine n-butylbromide] (55.482 µM) is lower in “fraction of cells in G1 phase” value: 0.594 for the first, 0.488 for the second.

Compared with `CCCCC(C#N)(Cn1cncn1)c1ccc(Cl)cc1` (stereo not given) [Myclobutanil] (69.2563 µM), `C#CCN(C)C(C)Cc1ccccc1` (stereo not given) [Deprenyl] (89.4055 µM) is lower in “fraction of cells in G1 phase” value: 0.667 for the first, 0.518 for the second.

First: CN(C)C(=O)Oc1cc(OC(=O)N(C)C)cc(C(O)CNC(C)(C)C)c1 (stereo not given) [Bambuterol] (54.4293 µM)
Second: O=P1(NCCCl)OCCCN1CCCl (stereo not given) [Ifosfamide] (76.6021 µM)
The “fraction of cells in G1 phase” value of the first is higher: 0.518 for the first, 0.489 for the second.
